Screen size: about 130,000 compounds; about 2,500 (1.9%) were called active.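 Rule for the calls: active = signal ratio slope over the read window, or its plate-corrected B-score, at least 3 SD from the plate mean, either direction; inactive = the rest.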 Only a selection was taken, and actives are over-represented in it overall.

Sequence of ATP-sensitive inward rectifier potassium channel 1 (Homo sapiens) (P48048 whole entry, looked up): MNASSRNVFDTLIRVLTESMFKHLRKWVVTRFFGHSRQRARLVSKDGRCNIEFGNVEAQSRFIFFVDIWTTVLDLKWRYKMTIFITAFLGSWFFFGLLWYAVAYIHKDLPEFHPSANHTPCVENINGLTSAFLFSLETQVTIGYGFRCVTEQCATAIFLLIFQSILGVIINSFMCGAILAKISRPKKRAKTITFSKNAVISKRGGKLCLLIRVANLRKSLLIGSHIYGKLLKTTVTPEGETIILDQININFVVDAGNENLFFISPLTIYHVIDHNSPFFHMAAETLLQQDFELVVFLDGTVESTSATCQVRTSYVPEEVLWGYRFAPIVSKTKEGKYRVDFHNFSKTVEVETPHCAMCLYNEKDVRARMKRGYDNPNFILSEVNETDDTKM

This assay has as its target ATP-sensitive inward rectifier potassium channel 1 (Homo sapiens) (UniProt P48048). The assay can be described thus: Kir1.1 channel activity modulation, library screen – cell-based, thallium flux, MLSMR library, primary screen (AID 1918).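 Note: B-score of the F/F0 ratio slope over 7 to 12 s after thallium.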 Particulars: Tet-inducible ROMK, thallium flux fluorescence; at 10 µM; actives lie on both sides.
In the case of `O=C(N/N=C/c1ccc(OCC2COCCO2)cc1)c1ccc(Br)cc1` (centres undefined), the B-score is 0.0877 (inactive).
With `CC1CCCN(S(=O)(=O)c2ccc(C(=O)Nc3nnc(-c4ccncc4)o3)cc2)C1` (centres undefined), the B-score is 0.153 (inactive).
For `CCN(CC)C(=O)CN(c1cccc(OC)c1)S(=O)(=O)c1ccc(C)cc1` the value was 0.523 (inactive).
For `Cc1cc(/C=C2/NC(=O)NC2=O)c(C)n1-c1cccnc1` the value was 0.0128 (inactive).
For `COc1ccc(NC(=O)c2ccccc2CC[N+](=O)[O-])cc1` the value was 0.216 (inactive); for `O=C(NC(Nc1nc2ccc([N+](=O)[O-])cc2s1)(C(F)(F)F)C(F)(F)F)c1ccccc1`, -4.53 (active).
Take `CCc1ccc(C(=O)OCC(=O)Nc2cccc(S(=O)(=O)NC3=NCCCCC3)c2)cc1`: the B-score is -1.41 (inactive).
For `CN(C)CCCN(Cc1cc2cc3c(cc2[nH]c1=O)OCCO3)C(=O)NC1CCCCC1` the value was 0.033 (inactive); for `O=C(NC(=S)Nc1ccc(S(=O)(=O)N2CCOCC2)cc1)c1ccccc1[N+](=O)[O-]`, -0.648 (inactive).
The figure for `Cc1nc2ccccc2nc(=O)c1NNc1ccc([N+](=O)[O-])cc1` is 3.6 (active); for `CN1CCNC(=O)C1CC(=O)N1CC=C(c2ccc(F)cc2)CC1` (centres undefined) it is -0.128 (inactive); for `N/C(=N\OC(=O)CCc1ccccc1)c1cccnc1` it is 0.92 (inactive).
For `COc1ccc(NC(=O)COc2ccc(C(=O)OCC(=O)N(C)C3CCS(=O)(=O)C3)cc2OC)cc1` (centres undefined) the value was 0.348 (inactive).
In the case of `CCSc1sc(CC)cc1C=O`, the B-score is 4.04 (active).
In the case of `COc1ccc(-c2nc(CN3CCN(c4ncccn4)CC3)c(C)o2)cc1C`, the B-score is -0.768 (inactive).
For `O=C(CSc1nnnn1-c1ccc(O)cc1)N1N=C(c2ccc3ccccc3c2)CC1c1ccccc1` (centres undefined) the value was 0.13 (inactive); for `Cc1ccc(N2C(=O)C3CC3C2=O)cc1` (centres undefined), 1.41 (active); for `CN(C)c1ccc(/C=N\S(=O)(=O)c2ccccc2)cc1`, 0.722 (inactive).
For `CCOC(=O)C1=C(CSc2nccn2C)NC(=O)NC1c1ccc(OC)cc1` (centres undefined) the value was 0.553 (inactive).
For `Cc1ccc(C(=O)N2CCCC(c3ccccc3)=N2)cc1` the value was -0.95 (inactive); for `CC1=C/C(=N\S(=O)(=O)c2ccccc2)C(C(C)C)=CC1=O`, -2.34 (inactive).
Consider `Cc1cc(C(=O)N/N=C\C(Br)=C\c2ccccc2)c(C)o1`, for which the B-score is -0.321 (inactive).
The figure for `O=C(O)CC(SCC(=O)Nc1ccc(Br)cc1)C(=O)O` (centres undefined) is -0.193 (inactive); for `CC(C)OCCCNC(=O)C1CC(=O)N(C2CCCCCCC2)C1` (centres undefined) it is -0.488 (inactive); for `COc1ccc(C2=CC(c3cccc(OC)c3)n3nnnc3N2)cc1` (centres undefined) it is -4.22 (active).
The figure for `N#Cc1c(-c2ccc(Cl)cc2)c2c([nH]c1=S)CCCC2` is -0.344 (inactive); for `CCS(=O)(=O)c1ccc(C(=O)NC)c(Cl)c1Cl` it is 0.613 (inactive).
For `CC(Nc1nc(N2CCOCC2)nc2ccccc12)c1ccccc1` (centres undefined), the B-score was -0.474 (inactive).
For `COc1ccc(C(CC(=O)O)NC(=O)Cc2ccccc2)cc1` (centres undefined) the value was -0.208 (inactive); for `CCCCOCCCNC(=O)c1ccccc1OCC`, -0.181 (inactive); for `CC(NC(=O)c1ccc(N2CCNCC2)c([N+](=O)[O-])c1)C12CC3CC(CC(C3)C1)C2` (centres undefined), -1.39 (inactive).
For `COc1cccc(-n2c(=S)[nH]c3c(oc4ccccc43)c2=O)c1` the value was -0.508 (inactive).
Take `CC(=O)Nc1ccc(S(=O)(=O)N(C)c2ccc(OCC(=O)OCC(=O)N3CCCCC3)cc2)cc1`: the B-score was 0.712 (inactive).
Turning to `Cc1cccc(-n2c(C)cc(/C=N/NC(N)=S)c2C)c1`, the B-score is 2.21 (inactive).
The figure for `O=C1CN(C(=O)COC(=O)c2cnc(Cl)c(Cl)c2)c2ccccc2N1` is -0.857 (inactive); for `Cc1csc(NC(=O)CSc2ccc(-c3ccc(F)cc3)nn2)n1` it is -0.896 (inactive); for `O=C(COC(=O)CC1CC2CCC1C2)NC(=O)NC1CCCC1` (centres undefined) it is -0.0323 (inactive).
For `CCOC(=O)c1sc(NC(=O)COc2ncnc3ccccc23)c(C(=O)OCC)c1C` the value was 0.196 (inactive); for `COc1ccc(/C=N/S(=O)(=O)c2ccccc2)cc1OC`, -0.975 (inactive); for `COC(=O)COc1ccc(C2NC(=O)NC(C)=C2C(=O)NCc2ccccc2)cc1OC` (centres undefined), 0.834 (inactive).
The figure for `NC(=O)c1ccccc1N(Cc1ccccc1)S(=O)(=O)c1ccccc1` is 3.2 (active).
With `O=S(=O)(c1ccccc1)N(CC(O)CN1CCCCC1)c1ccccc1` (centres undefined), the B-score was -0.476 (inactive).
The figure for `Cc1nnnn1/C(=C\c1ccccc1)C(=O)OCC(=O)N1CC2(C)CC1CC(C)(C)C2` (centres undefined) is -5.08 (active).
The figure for `C(=N\N1CCN(c2ccccn2)CC1)/C1=C(N2CCOCC2)C(=C/c2ccccc2)/CC1` is -0.00313 (inactive).
For `O=C1CC(=O)Nc2cc(S(=O)(=O)N3CCN(c4cccc(C(F)(F)F)c4)CC3)ccc2N1` the value was -0.0476 (inactive); for `COc1ccc(Br)cc1C(=O)Nc1cccc(C)c1C`, -2.34 (active); for `CN(C)/C=C(/C(=O)c1ccccc1Cl)S(C)(=O)=O`, 0.383 (inactive).
For the compound `COc1cccc(CN(C)CC(=O)NCc2ccccc2Cl)c1OC`, the B-score was -0.0981 (inactive).
The figure for `Cc1cccn2c(=O)c3cc(C(=O)N4COCC4(C)C)n(C)c3nc12` is -4.56 (active).
With `CCc1nnc(NC(=O)Cc2cccs2)s1`, the B-score is 0.627 (inactive).
For `O=C(NC1CC1)C1CCCN(C(=O)NC2CCCCC2)C1` (centres undefined) the value was 0.0365 (inactive); for `CCOc1ccc(C(C)C)cc1S(=O)(=O)n1nc(C)cc1C`, -0.531 (inactive).
The figure for `COc1cc2c(cc1O)C(SC)=NC(C)(C)C2` is -6.55 (active); for `CCCCNC(=O)c1ccc(-n2c(=S)[nH]c3ccccc3c2=O)cc1` it is 0.371 (inactive); for `O=C(Nc1ccc(N2CCOCC2)cc1)c1ccc(-c2ccccc2[N+](=O)[O-])o1` it is 3.49 (active).
The figure for `CCC1CCCCN1S(=O)(=O)Cc1ccccc1Cl` (centres undefined) is -1.11 (inactive).
For `CCOc1cc(/C=C(/C#N)c2ccc(Cl)cc2)cc(Cl)c1OCC(=O)O`, the B-score is 1.07 (inactive).
The figure for `COc1ccc(S(=O)(=O)NCC2CCCN(C(=O)c3occc3C)C2)cc1` (centres undefined) is -0.286 (inactive).
In the case of `CC1CCN(C(=S)c2cccc(O)c2)CC1`, the B-score is 0.17 (inactive).
The figure for `C/C(=N\N1CCN(Cc2ccc(C)cc2)CC1)c1ccco1` is -0.228 (inactive); for `CC(=O)Nc1cccc(OCC(=O)/C=C2\N(C)c3ccccc3C2(C)C)c1` it is -3.01 (active).
As to `CCOC(=O)c1ccc(-c2ccc(C(=O)Nc3cccnc3)o2)cc1`, the B-score was 0.149 (inactive).
The figure for `CCn1c(=N)c(C(=O)NCCCOC)cc2c(=O)n3cccc(C)c3nc21` is -1.26 (inactive).
For `CCc1nnc(NC(=O)CSc2nc(SC)ns2)s1` the value was -0.0846 (inactive); for `O=C1c2cccc3c([N+](=O)[O-])ccc(c23)C(=O)N1CC1CCCO1` (centres undefined), -2.58 (active); for `COc1cc2sc(C)nc2cc1C`, 1.46 (inactive).
With `CCNC(=O)CC1C(=O)N(c2ccc(OC)cc2)C(=S)N1CCc1ccncc1` (centres undefined), the B-score was 0.277 (inactive).
The figure for `O=c1cc(-c2ccccc2)[nH]c2cc(F)ccc12` is 4.56 (active).
The figure for `CC(CC(=O)Nc1ccccc1)n1ccnc1` (centres undefined) is -0.543 (inactive); for `CNC(=S)NNC(=O)c1cccn(Cc2ccccc2)c1=O` it is 0.643 (inactive); for `COc1ccc(C(=O)NC2CCN(C(=S)NCCc3ccccc3)CC2)cc1` it is -0.464 (inactive).
Regarding `S=c1[nH]nc(-c2ccccc2)n1/N=C/c1c[nH]c2ccccc12`, the B-score is 1.36 (inactive).
The figure for `O=C1c2ccccc2C(=O)N1c1ccccc1S(=O)C(F)(F)F` (centres undefined) is -0.708 (inactive); for `COc1cc2c(cc1OC)C(/C=C/c1ccco1)=NCC2` it is -7.44 (active); for `Oc1c(C=Nc2cccc3nsnc23)ccc2ccccc12` it is -0.773 (inactive).
The figure for `O=C(CN1C(=O)NC2(CCCC2)C1=O)NCC1CCCO1` (centres undefined) is 0.00667 (inactive); for `O=C(NC(=O)N1CCOCC1)c1ccccc1` it is 0.751 (inactive).
For `OCC1(Cc2ccccc2)CCN(Cc2cc3ccccc3o2)CC1` the value was -2.42 (inactive); for `Cc1cccc(N2CCN(C(c3ccc(N(C)C)cc3)c3nnnn3C(C)(C)C)CC2)c1C` (centres undefined), -2.94 (active).
As to `CN(NC(=O)c1ccccc1F)c1nc(C(F)(F)F)nc2ccccc12`, the B-score is 2.83 (active).
For `NS(=O)(=O)c1ccc(CCNC(=O)c2ccc([N+](=O)[O-])cc2[N+](=O)[O-])cc1` the value was 0.546 (inactive); for `COc1ccc(CCNC(=O)CCCCn2c(=O)[nH]c3ccccc3c2=O)cc1OC`, 0.342 (inactive).
Regarding `Cc1ccc(C(NC(=O)N2CCCC2)C(Cl)(Cl)Cl)cc1F` (centres undefined), the B-score was 0.515 (inactive).
For `CN(c1ccccc1)c1ccc(/C=c2\s/c(=C(/C#N)C(=O)C(C)(C)C)n(Cc3ccco3)c2=O)cc1` the value was -5.56 (active).
The figure for `COc1ccc(CCNC(=O)CSc2nnc(CNC(=O)c3cccs3)o2)cc1OC` is -0.208 (inactive); for `Cc1cccc(NC(=O)c2ccc3nsnc3c2)c1C` it is 0.488 (inactive).
For `CCOC(=O)c1ccc(N2C(=O)CC(N3CCN(C(=O)c4ccccc4)CC3)C2=O)cc1` (centres undefined) the value was -0.67 (inactive).
As to `O=C(C(Cl)Cl)N1CCN(c2ccccn2)CC1`, the B-score is 0.591 (inactive).
For `O=C(CCC(=O)OCc1ccc(Cl)cc1)Nc1ccccc1` the value was 1.21 (inactive); for `CC(C)CN(CC(C)C)CC(O)CN(c1ccccc1)S(=O)(=O)c1ccccc1[N+](=O)[O-]` (centres undefined), -2.88 (active).
The figure for `O=C(Nn1c(-c2ccccc2)nc2ccccc2c1=O)c1ccc([N+](=O)[O-])cc1` is 1.18 (inactive); for `C[C@H](NC(=O)c1ccccc1Cl)C(=O)OCCOc1cccc(Cl)c1` it is 0.0242 (inactive); for `CCN(C(=O)CSc1nc2ccccc2n1CC)C1CCS(=O)(=O)C1` (centres undefined) it is -1.63 (inactive).
For `Cc1cc(C)n(-c2nc(C(F)(F)F)nc3ccccc23)n1` the value was -0.0244 (inactive); for `COc1ccccc1-n1c(=S)[nH]c2c(sc(=S)n2-c2ccc(C)cc2C)c1=O`, 2.35 (active); for `COc1cccc(C(=O)Nc2cccnc2)c1OC`, 1.32 (inactive).
Regarding `O=C(N/N=C/c1ccccn1)c1ccc(S(=O)(=O)N2CCCCCC2)cc1`, the B-score was 1.67 (inactive).
For `CCOC(=O)Cc1csc(NC(NC(=O)OCC)(C(F)(F)F)C(F)(F)F)n1` the value was 1.5 (inactive).
The figure for `CCOc1ccc(-n2cnnn2)cc1S(=O)(=O)N1CCC(C)CC1C` (centres undefined) is -3.15 (active).

These data come from PubChem BioAssay AID1918 (Vanderbilt High Throughput Screening Facility, 2009).
